# Shown are actives, neighbours in structure and some others; about 15% of the full set was active somewhere.
# VP16 counter = counter-screen for ROR gamma inhibitors: Gal4-VP16 reporter | 310,000 compounds, 3.5% hits | AID 2546 | Drosophila S2 Gal4-VP16 UAS-luciferase, luminescence, 20 h | Potency, µM (series often up to 53.6 µM), usual class: inhibitors;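 note: Gal4-VP16 expression switched on by copper sulfate through the metallothionein promoter; nearly all actives have a fitted effect of over 50% in size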
# ELG1 DNA repair = blocks ELG1-dependent DNA repair in HEK293T cells. 330,000 compounds, 2.3% hits. Potency, µM (doses to about 46.1 µM), actives largely listed as inhibitors. HEK293T ELG1-luciferase reporter, luminescence, 16 h; DNA damage induced by 5-fluorouridine. AID 504467; note: nearly all actives have a fitted effect of over 55% in size
#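 Overnight (16 hr) co-exposure of 2,000 cells/well to 5-fluorouridine and compound at 37 °C preceded detection. Luciferase was quantified via ONE-Glo luminescence; loss of signal denotes inhibition.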
# TDP1 cell noCPT = qHTS for Inhibitors of human tyrosyl-DNA phosphodiesterase 1 (TDP1): qHTS in cells in absence of CPT | DT40 Tdp1-/- hTDP1 cells, no CPT, ATP luminescence, 48 h | 420,000 compounds, 15% hits | Potency, µM (top dose mostly 46.2 µM), usual class: inhibitors; note: nearly all actives have a fitted effect of over 55% in size
#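 Growth of hTDP1-complemented DT40 Tdp1-knockout cells is measured by ATP luminescence after at least 48 hr compound exposure at 37 °C, with DMSO substituting for the 20 nM CPT used in the parallel screen.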
# RORgamma inh = inhibitors of mouse ROR gamma transcriptional activity; P51450; Drosophila S2 Gal4-RORgamma UAS-luciferase reporter, 20 h; Potency, µM (series often up to 53.6 µM), hits mostly inhibitors; 310,000 compounds, 5.4% hits; note: nearly all actives have a fitted effect of over 60% in size
# Target sequence (P51450 whole entry, looked up, the tested form may be a part): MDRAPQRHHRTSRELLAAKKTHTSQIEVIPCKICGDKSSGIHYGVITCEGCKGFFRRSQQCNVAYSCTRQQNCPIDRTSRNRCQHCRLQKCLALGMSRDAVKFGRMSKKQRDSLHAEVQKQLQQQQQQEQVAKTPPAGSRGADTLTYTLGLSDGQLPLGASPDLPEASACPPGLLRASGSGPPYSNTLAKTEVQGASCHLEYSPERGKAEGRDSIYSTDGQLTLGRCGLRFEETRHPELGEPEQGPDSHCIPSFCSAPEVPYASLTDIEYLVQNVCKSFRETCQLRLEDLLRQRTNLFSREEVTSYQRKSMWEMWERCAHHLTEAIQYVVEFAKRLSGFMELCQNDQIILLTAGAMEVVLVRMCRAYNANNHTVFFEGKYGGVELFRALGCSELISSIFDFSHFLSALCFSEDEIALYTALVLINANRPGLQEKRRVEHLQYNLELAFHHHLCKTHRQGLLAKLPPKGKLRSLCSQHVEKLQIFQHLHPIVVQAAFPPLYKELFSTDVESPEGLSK
#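 Drosophila S2 cells stably expressing Gal4-DBD/mouse RORγ fusion under metallothionein promoter plus UAS-luciferase; compound 1 h, then 700 uM CuSO4 induction for 20 h at ambient temperature; inhibition read as reduced luminescence.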
# 12-LOX inh = ALOX12 (human) lipoxygenase inhibition | Potency, µM (highest dose often 108 µM), most hits filed as inhibitors | AID 1671190 | P18054 | 580,000 compounds, 1.1% hits | purified 12hLO, xylenol orange hydroperoxide absorbance
#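 Purified human 12hLO at 150 nM in 25 mM Hepes, 0.01% Triton X-100, pH 7.0, preincubated 15 min at room temperature with compound. Reaction started with 40 uM arachidonic acid, 30 min at room temperature. Hydroperoxide measured by Fe-xylenol orange, 573/405 nm absorbance ratio.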
# TDP1 cell CPT = growth inhibition of DT40 Tdp1-/-;hTDP1 cells with camptothecin (screen for TDP1 inhibitors). chicken DT40 Tdp1-/-;hTDP1 cells + 20 nM CPT, ATP luminescence, 48 h. 420,000 compounds, 12% hits. Potency, µM (titrated, usually from 46.2 µM), actives largely listed as inhibitors; note: nearly all actives have a fitted effect of over 55% in size
#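 Chicken DT40 Tdp1-/- cells complemented with human TDP1, 400 cells/well, exposed to compounds plus 20 nM camptothecin for at least 48 h at 37 C; viability read as ATP content by CellTiter-Glo luminescence.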
# Hits are given with their value; 0 = inactive; ? = inconclusive; - = no result given; [ ] = remark or other dose. Calls come from the whole dose curve; as a rule, active = well fitted curve in the direction sought with a large enough effect; inconclusive = small, poorly fitted or top-dose-only effect, or another doubt; inactive = no such curve, though single readings can be large; an effect the other way counts as inactive or inconclusive.
SMILES,VP16 counter,ELG1 DNA repair,TDP1 cell noCPT,RORgamma inh,12-LOX inh,TDP1 cell CPT
O=C(NCc1ccco1)c1cc([N+](=O)[O-])ccc1N1CCCCC1,?,?,?,0,0,16µM
Cn1c(=O)c2[nH]c(N3CCN(C(=O)C4CC4)CC3)nc2n(C)c1=O,-,-,-,-,0,-
COc1ccc(C(C)=O)cc1CSCc1ccc(C#N)cc1,-,-,-,-,0,-
COC(=O)c1c(NC(=O)c2ccccc2)sc(C(=O)c2ccccc2)c1C,?,?,15µM,?,0,16µM
CC(Oc1ccc(F)cc1Cl)C(=O)NN (stereo not given),-,-,-,-,0,-
CCCCCCCN(C(=O)CCl)c1cccc(C)c1,?,0,23µM,?,0,?
NC(Cc1ccc(OC(F)(F)F)cc1)C(=O)O (stereo not given),-,-,-,-,0,-
COc1ccccc1C(=O)NNC(=S)NC(=O)c1cccs1,0,0,-,0,0,-
CCC1=NN(C(=O)CCc2ccccc2O)C(O)(C(F)(F)F)C1 (stereo not given),?,0,?,10µM,0,0
Oc1ccc(Cl)cc1/C=N/c1nccs1,0,0,11.2µM,0,0,12.6µM
COC(=O)c1ccc(CN2CCC(Oc3cccc(C(=O)N4CCCC4)c3)CC2)cc1,-,-,?,-,0,?
COc1ccccc1NS(=O)(=O)c1cccc(C(=O)N/N=C/c2cn(-c3ccccc3)nc2-c2ccccc2)c1,6.31µM,?,?,1.58µM,0,?
Cn1cc(S(=O)(=O)N2CCCCCC2)cc1C(=O)NCc1ccc(Cl)cc1,-,-,?,-,0,?
COc1ccc2cnn(CC(=O)N3CCN(c4ccccc4F)CC3)c(=O)c2c1OC,-,-,-,-,0,-
Cc1ccccc1CC(=O)Nc1ccccc1NS(C)(=O)=O,-,-,-,-,0,-
CC(=O)N1CCc2cc(S(=O)(=O)NCCC(=O)NC3CCCc4ccccc43)ccc21 (stereo not given),-,13µM,0,0[0.365 µM],0,0
O=C(CN1CCCCC1)Nc1ccc(NC(=O)c2ccc(Cl)cc2)cc1Cl,?,0,26µM,0,0,13µM
O=C(CCS(=O)(=O)c1ccccc1)Nc1nc(-c2ccccn2)cs1,-,-,13µM,-,0,18.4µM
COc1ccc(C(=O)NCC(=O)N2CCCCCCNC(=O)CC2c2ccccc2)c(OC)n1 (stereo not given),-,-,-,-,0,-
CC(C)c1ccc(O)c(NC(=S)NC(=O)CCc2ccccc2)c1,0,?,0,13µM,0,0
O=c1oc2ccccc2cc1-c1csc(NN=C2CCCCC2)n1,0,?,18µM,?,0,?
CCCc1nc2ccccc2c(C(=O)OCC(=O)NC(C)C(C)C)c1CC (stereo not given),-,-,-,-,0,-
CC1CCC(C(C)C)C(OC(=O)COC(=O)c2cc(=O)c3ccccc3o2)C1 (stereo not given),-,-,-,-,0,-
NS(=O)(=O)c1ccc(NCC2COc3ccccc3O2)c([N+](=O)[O-])c1 (stereo not given),?,0,?,?,?,?
Fc1ccc(F)c(CN2CCC(Oc3ccccc3-c3nc(C4CCOCC4)no3)C2)c1 (stereo not given),-,-,-,-,0,-
SMILES,VP16 counter,ELG1 DNA repair,TDP1 cell noCPT,RORgamma inh,12-LOX inh,TDP1 cell CPT
Cc1nn(-c2cccc(Br)c2)c(C)c1[C@@H]1C=C[C@@H](NS(C)(=O)=O)C1,-,-,-,-,11µM,-
N#CCCN1CCN(CCC#N)C1=S,-,-,0,-,0,0
C#C[C@]1(O)CCC2C3CCC4=C(CCC(=O)C4)C3CC[C@@]21C (stereo not given in full),0,-,?,0,-,?
CCCc1nc2oc3cc(OC)ccc3c(=O)c2c(=O)n1Cc1ccco1,0,0,?,0,?,0
O=C(NCC(=O)N1CCN(c2ccc(C(F)(F)F)cn2)CC1)c1ccc(Br)o1,-,0,6.5µM,-,0,21µM
COc1ccc(OC)c(-c2csc(NC(=O)CSc3ccccc3)n2)c1,?,0,13µM,0,?,?
CCCc1nc2sc3ccccc3c(=O)c2c(=O)n1Cc1ccc(OC)cc1,0,23µM,21µM,0,0,13µM
Cc1ccc(O)c(C(=O)c2cc(C(=O)NCCc3ccccc3)c(=O)n(CCc3ccccc3)c2)c1,0,?,16µM,?,0,?
O=C(NC1CCCc2ccccc21)C1CCN(c2c3c(nc4ncnn24)CCC3)CC1 (stereo not given),0,0,?,0,0,?
O=C(Nc1ccncc1)c1cc2ccccc2cc1O,-,?,11.6µM,-,0,?
COc1ccc(C)cc1-n1nnnc1SCC(=O)c1ccc2c(c1)OCCO2,0,0,?,0,0,18µM
COc1ccccc1NC(=S)NCCc1ccc(OC)c(OC)c1,0,0,0,?,0,0
CC(C)(C)c1ccc(-c2cc(C[C@H]3CNCC[C@H]3CC(=O)NCc3cccnc3)no2)cc1,-,-,-,-,28µM,-
O=C(NNC(=S)NC(=O)c1ccccc1[N+](=O)[O-])c1ccccc1[N+](=O)[O-],0,0,0,0,0,0
CCOC(=O)C1CCCN(C(=O)c2cc(-c3ccc(F)cc3)nc3ccccc23)C1 (stereo not given),0,0,15µM,0,0,?
Cn1c(=O)n(C)c2cc(N3CCCCC3)c(NC(=O)c3ccccc3)cc21,0,0,?,0,0,29µM
COc1ccc(C(C)=O)cc1CC(=O)Nc1cc(C)ccc1C,-,-,-,-,0,-
Cc1ccc(C(=O)NC2CC(C)(C)NC(C)(C)C2)cc1,0,0,0,?,0,0
CN(c1ccc(OCC(=O)Nc2nc(-c3ccccc3)cs2)cc1)S(=O)(=O)c1ccc(F)cc1,0,?,21µM,0,0,18µM
O=C(C[n+]1ccc(-c2ccccc2)cc1)Nc1ccc([N+](=O)[O-])cc1,0,0,14.6µM,0,0,10.3µM
